Measurements taken from ChEMBL document CHEMBL2218924, “A broad activity screen in support of a chemogenomic map for kinase signalling research and drug discovery” (Biochem J, 2013).

Columns and labels:
[1] = biological target: T1, Serine/threonine-protein kinase TBK1 (Homo sapiens) (UniProt Q9UHD2); details: at 10 µM
T1 sequence (whole entry): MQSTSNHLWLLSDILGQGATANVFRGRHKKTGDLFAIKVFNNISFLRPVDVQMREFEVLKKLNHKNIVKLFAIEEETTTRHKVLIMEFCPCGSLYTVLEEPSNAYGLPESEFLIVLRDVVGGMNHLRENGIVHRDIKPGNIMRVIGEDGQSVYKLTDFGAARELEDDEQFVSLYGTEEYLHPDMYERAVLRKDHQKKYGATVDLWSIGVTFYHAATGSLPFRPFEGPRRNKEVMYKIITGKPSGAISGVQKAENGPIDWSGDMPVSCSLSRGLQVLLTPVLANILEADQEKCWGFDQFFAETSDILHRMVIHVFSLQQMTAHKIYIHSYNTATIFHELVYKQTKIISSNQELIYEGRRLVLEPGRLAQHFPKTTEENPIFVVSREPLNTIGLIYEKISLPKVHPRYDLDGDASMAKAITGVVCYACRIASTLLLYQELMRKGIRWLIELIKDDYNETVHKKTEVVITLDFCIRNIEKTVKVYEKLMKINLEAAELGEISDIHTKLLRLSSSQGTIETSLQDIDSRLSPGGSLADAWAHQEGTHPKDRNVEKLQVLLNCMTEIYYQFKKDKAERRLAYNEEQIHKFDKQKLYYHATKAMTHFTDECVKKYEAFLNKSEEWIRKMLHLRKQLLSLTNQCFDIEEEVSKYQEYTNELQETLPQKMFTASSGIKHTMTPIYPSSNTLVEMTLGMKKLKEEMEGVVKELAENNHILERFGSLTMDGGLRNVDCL

[2] = biological target: T2, TGF-beta receptor type-1 (Homo sapiens) (UniProt P36897); details: at 1 µM
T2 sequence (whole entry): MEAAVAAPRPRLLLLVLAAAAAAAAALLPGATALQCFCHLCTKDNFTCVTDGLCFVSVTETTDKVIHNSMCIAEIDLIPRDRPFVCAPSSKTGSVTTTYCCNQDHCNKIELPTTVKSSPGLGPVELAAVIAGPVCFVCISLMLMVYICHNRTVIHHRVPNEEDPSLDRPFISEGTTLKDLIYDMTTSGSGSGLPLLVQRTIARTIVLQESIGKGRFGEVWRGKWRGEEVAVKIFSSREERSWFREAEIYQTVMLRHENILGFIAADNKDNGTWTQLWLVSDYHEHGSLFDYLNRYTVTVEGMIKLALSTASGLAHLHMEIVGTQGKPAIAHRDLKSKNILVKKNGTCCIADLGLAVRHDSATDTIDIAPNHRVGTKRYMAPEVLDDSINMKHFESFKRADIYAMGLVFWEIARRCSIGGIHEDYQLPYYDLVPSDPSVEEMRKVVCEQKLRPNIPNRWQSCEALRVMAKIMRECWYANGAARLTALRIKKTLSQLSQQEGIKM

[3] = biological target: T2, TGF-beta receptor type-1 (Homo sapiens); details: at 10 µM
[4] = biological target: Insulin-like growth factor 1 receptor (Homo sapiens) (UniProt P08069); details: at 1 µM
Chain of Insulin-like growth factor 1 receptor (Homo sapiens) (P08069 31-736 limits assumed): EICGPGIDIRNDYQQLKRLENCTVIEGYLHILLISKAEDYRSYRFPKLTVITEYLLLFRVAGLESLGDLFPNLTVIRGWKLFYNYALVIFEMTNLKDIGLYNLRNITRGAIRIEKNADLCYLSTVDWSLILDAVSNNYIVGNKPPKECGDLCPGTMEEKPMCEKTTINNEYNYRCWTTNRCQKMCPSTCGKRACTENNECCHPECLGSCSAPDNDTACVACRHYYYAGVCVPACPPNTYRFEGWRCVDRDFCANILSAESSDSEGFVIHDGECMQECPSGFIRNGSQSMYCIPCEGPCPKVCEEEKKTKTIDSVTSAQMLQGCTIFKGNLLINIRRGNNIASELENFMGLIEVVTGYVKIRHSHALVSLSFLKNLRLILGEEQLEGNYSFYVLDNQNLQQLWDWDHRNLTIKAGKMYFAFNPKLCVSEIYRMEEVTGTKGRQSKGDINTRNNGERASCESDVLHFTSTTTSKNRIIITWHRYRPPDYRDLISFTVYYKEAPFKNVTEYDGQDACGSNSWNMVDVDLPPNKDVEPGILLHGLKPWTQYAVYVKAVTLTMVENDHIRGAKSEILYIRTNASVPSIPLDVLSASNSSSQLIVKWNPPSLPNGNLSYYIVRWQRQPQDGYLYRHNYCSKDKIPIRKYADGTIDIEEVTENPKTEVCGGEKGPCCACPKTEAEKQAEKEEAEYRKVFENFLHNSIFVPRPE
Chain of Insulin-like growth factor 1 receptor (Homo sapiens) (P08069 741-1367 limits assumed): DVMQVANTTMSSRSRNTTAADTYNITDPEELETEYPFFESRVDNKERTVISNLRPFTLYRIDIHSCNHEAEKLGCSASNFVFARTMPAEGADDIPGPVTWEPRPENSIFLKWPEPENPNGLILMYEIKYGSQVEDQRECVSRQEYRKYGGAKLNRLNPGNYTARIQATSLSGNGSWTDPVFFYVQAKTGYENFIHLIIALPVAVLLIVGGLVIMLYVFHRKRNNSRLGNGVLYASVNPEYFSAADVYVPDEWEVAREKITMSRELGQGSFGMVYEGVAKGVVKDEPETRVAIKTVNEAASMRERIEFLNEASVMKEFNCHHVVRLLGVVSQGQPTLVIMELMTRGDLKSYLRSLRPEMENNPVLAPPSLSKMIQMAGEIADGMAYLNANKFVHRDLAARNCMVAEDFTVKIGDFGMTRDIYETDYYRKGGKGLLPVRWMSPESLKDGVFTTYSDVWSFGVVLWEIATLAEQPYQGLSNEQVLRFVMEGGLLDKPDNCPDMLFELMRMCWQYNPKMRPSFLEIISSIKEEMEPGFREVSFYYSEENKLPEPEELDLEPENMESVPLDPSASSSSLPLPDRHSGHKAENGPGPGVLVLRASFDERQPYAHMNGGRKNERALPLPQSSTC

[5] = biological target: Insulin-like growth factor 1 receptor (Homo sapiens) (UniProt P08069); details: at 10 µM
[6] = biological target: T3, Inhibitor of nuclear factor kappa-B kinase subunit alpha (Homo sapiens) (UniProt O15111); details: at 1 µM
T3 sequence (whole entry): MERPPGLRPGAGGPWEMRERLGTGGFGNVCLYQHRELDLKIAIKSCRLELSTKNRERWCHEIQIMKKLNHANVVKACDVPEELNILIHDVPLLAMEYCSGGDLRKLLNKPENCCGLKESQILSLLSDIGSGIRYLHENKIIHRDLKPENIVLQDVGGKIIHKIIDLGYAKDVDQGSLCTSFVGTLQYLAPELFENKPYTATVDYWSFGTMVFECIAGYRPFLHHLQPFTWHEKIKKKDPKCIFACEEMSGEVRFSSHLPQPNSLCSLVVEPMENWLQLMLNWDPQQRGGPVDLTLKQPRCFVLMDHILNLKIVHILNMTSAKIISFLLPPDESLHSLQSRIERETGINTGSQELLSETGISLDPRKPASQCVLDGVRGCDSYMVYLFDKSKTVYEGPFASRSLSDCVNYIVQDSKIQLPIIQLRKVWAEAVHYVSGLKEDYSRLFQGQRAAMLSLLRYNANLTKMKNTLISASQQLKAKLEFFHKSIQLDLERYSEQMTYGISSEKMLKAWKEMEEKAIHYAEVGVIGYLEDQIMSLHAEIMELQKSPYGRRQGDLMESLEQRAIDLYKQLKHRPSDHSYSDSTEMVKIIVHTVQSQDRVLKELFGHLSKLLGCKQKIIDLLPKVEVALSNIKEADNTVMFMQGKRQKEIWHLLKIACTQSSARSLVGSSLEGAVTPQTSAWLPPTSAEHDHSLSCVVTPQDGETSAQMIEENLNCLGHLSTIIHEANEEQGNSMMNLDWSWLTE

[7] = biological target: T3, Inhibitor of nuclear factor kappa-B kinase subunit alpha (Homo sapiens); details: at 10 µM
[8] = biological target: T4, Inhibitor of nuclear factor kappa-B kinase subunit beta (Homo sapiens) (UniProt O14920); details: at 1 µM
T4 sequence (whole entry): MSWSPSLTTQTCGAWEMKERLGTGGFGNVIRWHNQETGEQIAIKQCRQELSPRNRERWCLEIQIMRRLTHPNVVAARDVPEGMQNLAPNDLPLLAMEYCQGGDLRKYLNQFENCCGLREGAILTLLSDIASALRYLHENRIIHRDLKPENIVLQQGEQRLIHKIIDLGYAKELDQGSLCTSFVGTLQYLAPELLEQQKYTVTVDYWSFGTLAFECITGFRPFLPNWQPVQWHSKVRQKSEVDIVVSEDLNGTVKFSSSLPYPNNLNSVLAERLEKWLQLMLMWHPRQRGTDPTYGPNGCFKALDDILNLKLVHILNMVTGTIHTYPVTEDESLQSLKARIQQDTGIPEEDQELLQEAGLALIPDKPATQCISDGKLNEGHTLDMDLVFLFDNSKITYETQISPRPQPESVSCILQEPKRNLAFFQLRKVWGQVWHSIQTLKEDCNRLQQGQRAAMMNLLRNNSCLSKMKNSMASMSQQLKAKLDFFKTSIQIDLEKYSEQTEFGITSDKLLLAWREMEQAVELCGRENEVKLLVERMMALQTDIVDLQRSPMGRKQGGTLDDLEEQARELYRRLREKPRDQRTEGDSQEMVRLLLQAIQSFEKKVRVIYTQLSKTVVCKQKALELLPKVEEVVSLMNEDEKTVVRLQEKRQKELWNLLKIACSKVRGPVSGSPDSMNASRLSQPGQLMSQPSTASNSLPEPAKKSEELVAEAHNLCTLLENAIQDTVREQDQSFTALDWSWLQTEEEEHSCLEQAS

[9] = biological target: T4, Inhibitor of nuclear factor kappa-B kinase subunit beta (Homo sapiens); details: at 10 µM
[10] = biological target: Insulin receptor (Homo sapiens) (UniProt P06213); details: at 1 µM
Chain of Insulin receptor (Homo sapiens) (P06213 28-758 limits assumed): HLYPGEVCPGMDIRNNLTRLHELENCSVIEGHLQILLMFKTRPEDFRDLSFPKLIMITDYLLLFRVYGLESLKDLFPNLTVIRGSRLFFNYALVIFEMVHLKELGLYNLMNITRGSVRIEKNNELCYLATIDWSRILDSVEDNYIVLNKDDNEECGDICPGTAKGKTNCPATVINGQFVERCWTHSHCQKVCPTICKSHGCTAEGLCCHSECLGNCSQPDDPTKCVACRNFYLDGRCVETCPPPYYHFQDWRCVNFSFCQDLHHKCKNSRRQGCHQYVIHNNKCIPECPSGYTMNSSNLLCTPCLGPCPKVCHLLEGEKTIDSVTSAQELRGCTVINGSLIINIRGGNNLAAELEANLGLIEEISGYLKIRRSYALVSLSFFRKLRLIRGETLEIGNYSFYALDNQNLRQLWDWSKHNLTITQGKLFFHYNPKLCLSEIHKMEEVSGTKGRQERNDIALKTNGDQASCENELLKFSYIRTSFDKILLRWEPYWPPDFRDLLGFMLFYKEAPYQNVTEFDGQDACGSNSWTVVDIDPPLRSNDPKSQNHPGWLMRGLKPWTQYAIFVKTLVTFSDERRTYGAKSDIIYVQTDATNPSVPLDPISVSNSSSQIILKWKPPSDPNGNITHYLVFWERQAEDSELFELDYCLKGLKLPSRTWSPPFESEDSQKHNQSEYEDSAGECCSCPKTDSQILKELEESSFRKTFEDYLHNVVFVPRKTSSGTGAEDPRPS
Chain of Insulin receptor (Homo sapiens) (P06213 763-1382 limits assumed): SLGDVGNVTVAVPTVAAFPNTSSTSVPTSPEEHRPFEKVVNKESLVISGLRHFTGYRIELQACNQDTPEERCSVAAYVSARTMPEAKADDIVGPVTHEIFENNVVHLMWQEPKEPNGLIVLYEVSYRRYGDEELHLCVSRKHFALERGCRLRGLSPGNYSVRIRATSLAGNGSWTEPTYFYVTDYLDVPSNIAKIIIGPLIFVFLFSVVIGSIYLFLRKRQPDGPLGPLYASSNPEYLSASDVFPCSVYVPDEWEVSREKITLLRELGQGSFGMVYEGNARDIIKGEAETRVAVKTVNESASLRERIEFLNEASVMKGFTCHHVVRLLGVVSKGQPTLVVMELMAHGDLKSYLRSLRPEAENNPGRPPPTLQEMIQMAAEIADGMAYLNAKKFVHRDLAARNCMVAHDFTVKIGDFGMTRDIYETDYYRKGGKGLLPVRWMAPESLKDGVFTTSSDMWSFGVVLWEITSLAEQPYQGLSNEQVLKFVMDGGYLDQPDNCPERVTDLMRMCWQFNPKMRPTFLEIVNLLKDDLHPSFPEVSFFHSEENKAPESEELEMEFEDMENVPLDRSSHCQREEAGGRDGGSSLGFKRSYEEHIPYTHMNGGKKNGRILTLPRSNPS

Work on CC(C)c1nn(-c2c(Cl)cccc2Cl)c2nc(Cc3ccc(OCCO)cc3)[nH]c(=O)c12 yielded a residual activity [1] of 63%, a residual activity [2] of 94% and a residual activity [3] of 86%. It also gave a residual activity [4] of 105%, a residual activity [5] of 107% and a residual activity [6] of 99%. For the same compound, the residual activity [7] was 90%, the residual activity [8] was 109% and the residual activity [9] was 100%. For the same compound, the residual activity [10] was 85%.
